# Measured values published in PubChem BioAssay (EPA / NIEHS).
# The source made the active and inactive calls. How the source made its calls: active means hit-call score of the fitted dose curve at least 0.9, where 1 is the maximum; inactive means score below 0.9.
# Experiment: ATG_TAL_CIS: Attagene CIS-FACTORIAL HepG2 Assay for human TAL Basal Promoter (AID 2282966)
# Conditions: HepG2 Attagene cis-factorial TAL promoter reporter; actives raise or lower the signal
# Procedure: ATG_CIS is a cell-based, multiplexed-readout assay that uses HepG2, a human liver cell line, with measurements taken at 24 hours after chemical dosing in a 24-well plate.ATG_TAL_CIS is one of 52 assay component(s) measured or calculated from the ATG_CIS assay. It is designed to make measurements of mRNA induction, a form of inducible reporter, as detected with fluorescence intensity signals by Reverse transcription polymerase chain reaction (RT-PCR) and Capillary electrophoresis technology.Data from the assay component ATG_TAL_CIS was analyzed into 1 assay endpoint. This assay endpoint, ATG_TAL_CIS, was analyzed with bidirectional fitting relative to DMSO as the negative control and baseline of activity. Using a type of inducible reporter, measures of mRNA for gain or loss-of-signal activity can be used to understand the background control at the transcription factor-level as they relate to the gene . Furthermore, this assay endpoint can be referred to as a secondary readout, because this assay has produced multiple assay endpoints where this one serves a background control function. To generalize the intended target to other relatable targets, this assay endpoint is annotated to the background measurement intended target family, where the subfamily is internal marker.
# Human liver HepG2 cells are transiently transfected with multiple reporter transcription units (MRTUs) in 6-well plates using FuGene 6 reagent (Roche; 3 ml FuGene/1 mg DNA). The MRTU constructs are regulated by a cis-regulating element (promoter). […] A major difference between the CIS and TRANS system is that in CIS activities of endogenous TFs are measured, whereas the TRANS assay evaluates changes in activities of exogenous, chimeric NR-Gal4 proteins. […] At the end of 24 hour incubation, total RNA was isolated using TriZol reagent (Invitrogen). The isolated RNA is then reverse-transcribed using oligo(dT) primer and Mo-MLV reverse transcriptase (Invitrogen) with DNAse I (Ambion) treatment for 30 min. The one-tenth of the produced cDNA was amplified by PCR using Taq DNA polymerase (Invitrogen) and two reporter sequence-specific primers. The PCR products were fluorescently labeled by primer extension with 6-arboxyfluorescein (6-FAM) 5'-labeled reporter sequence-specific primer (2 min at 95 C, 20 s at 68 C and 10 min at 72 C) and these products were digested with 5U of HpaI (New England Biolabs) for 2h at 37 C. The fragments were purified using Qiaquick PCR columns (Qiagen), analyzed on an ABI 3130xL genetic analyzer (Applied Biosystems) with peak positions identified by using a set of X-rhodamine (ROX)-labeled MapMarker1000 molecular weight standards (BioVentures). The raw capillary electrophoresis data was processed using Attagraph software (Attagene).
SMILES,outcome,AC50
CNS(=O)(=O)C(F)(F)C(F)(F)C(F)(F)C(F)(F)C(F)(F)C(F)(F)C(F)(F)C(F)(F)F,inactive,
FC(F)(F)C(F)(F)C(F)(F)CC1CO1 (stereo not given),inactive,
CCOCOCC,inactive,
Brc1ccccn1,inactive,
CC(C)OC=O,inactive,
CCC(Cc1c(I)cc(I)c(N)c1I)C(=O)O (stereo not given),inactive,
CCN(CC)c1ccc(C=O)c(O)c1,inactive,
NC(=O)C(F)(F)C(F)(F)C(F)(F)C(F)(F)C(N)=O,inactive,
CCCCCCCCCCCCCCCCC,inactive,
Oc1ccc(C2(c3ccc(O)c(C4CCCCC4)c3)CCCCC2)cc1C1CCCCC1,,17.9 µM (active)
C[Si](Cl)(Cl)CCC(F)(F)C(F)(F)C(F)(F)C(F)(F)C(F)(F)C(F)(F)F,inactive,
C=CC(=O)OCC(F)(F)C(F)(F)C(F)(F)COC(=O)C=C,inactive,
FC(F)(F)C(F)(F)C(F)(F)C(F)(F)C(F)(F)C(F)(F)C(F)(F)CCI,inactive,
COC(F)(C(F)F)C(F)(F)F (stereo not given),inactive,
CCCCCCCCCCCCCC[P+](CCCC)(CCCC)CCCC,inactive,
Nc1c(Br)cc([N+](=O)[O-])cc1Br,inactive,
OCC(F)(F)C(F)(F)C(F)(F)CO,inactive,
Cc1cnccn1,inactive,
O=C1OC(=O)c2ccc3c4c(ccc1c24)C(=O)OC3=O,inactive,
CC(C)=CCCC(C)O (stereo not given),inactive,

SMILES,outcome,AC50
CO[Si](C)(CCC(F)(F)C(F)(F)C(F)(F)C(F)(F)C(F)(F)C(F)(F)F)OC,inactive,
O=C1C=CC(=O)N1c1ccccc1,inactive,
F[Si-2](F)(F)(F)(F)F,inactive,
CC(O)C#CC(C)O (stereo not given),inactive,
C[Si](C)O[Si](C)C,inactive,
N#CCCOCCC#N,inactive,
Cc1cc(O)c(C(C)(C)C)cc1C(C)(C)C,inactive,
Nc1cccnc1N,inactive,
Cc1cc(=O)[nH]c(C(C)C)n1,inactive,
CCCCOC(=O)C(C)O (stereo not given),inactive,
CC(=O)CCC(C)C,inactive,
CC(C)(C)c1cc(CCC(=O)NCCCCCCNC(=O)CCc2cc(C(C)(C)C)c(O)c(C(C)(C)C)c2)cc(C(C)(C)C)c1O,inactive,
CSc1ccc(O)cc1C,inactive,
OCC(F)(F)C(F)(F)C(F)(F)C(F)(F)C(F)(F)C(F)(F)C(F)(F)C(F)(F)CO,inactive,
CC(C)(C)c1cc(Cc2cc(C(C)(C)C)c(O)c(C(C)(C)C)c2)cc(C(C)(C)C)c1O,inactive,
CCN(CCO)S(=O)(=O)C(F)(F)C(F)(F)C(F)(F)C(F)(F)C(F)(F)C(F)(F)C(F)(F)C(F)(F)F,inactive,
CC(C)(C)C(=O)C1C(=O)c2ccccc2C1=O,inactive,
OCC(O)CC(F)(F)C(F)(F)C(F)(F)C(F)(F)C(F)(F)C(F)(F)C(F)(F)C(F)(F)F (stereo not given),inactive,
O=C(O)C(F)(F)OC(F)(F)C(F)(F)OC(F)(F)C(F)(F)OC(F)(F)F,inactive,
NCC(F)(F)C(F)(F)C(F)(F)C(F)(F)C(F)(F)C(F)(F)C(F)(F)C(F)(F)F,inactive,
